Measured values published in ChEMBL document CHEMBL4513146, “CO-ADD screening of Karazin Kharkiv National University (Ukraine) compounds”.
Entries with a potency or affinity are not part of this list.

How the values were obtained:
Staphylococcus aureus = conditions: Concentration 32 ug.mL-1;; ASSAY_TEST Inhibition of Bacterial Growth; detection method Absorption (OD600); MEDIA CAMHB; plate type 384well; NBS; CORNING #3640; time 18 hr
Escherichia coli = conditions: Concentration 32 ug.mL-1;; ASSAY_TEST Inhibition of Bacterial Growth; detection method Absorption (OD600); MEDIA CAMHB; plate type 384well; NBS; CORNING #3640; time 18 hr

With CSc1ccc(CNC(=O)Cn2nc3c(N4CCOCC4)nccn3c2=O)cc1 the Inhibition (Staphylococcus aureus) was 19.42% and the Inhibition (Escherichia coli) was -0.45%.
For Cc1cc(C)cc(N(Cc2ccccc2F)S(=O)(=O)c2cccn3c(C)nnc23)c1, the Inhibition (Staphylococcus aureus) was 15.31% and the Inhibition (Escherichia coli) was -0.2%.
In the case of Cc1ccc(CSc2nnc3c(=O)n(-c4ccc(Br)cc4)ccn23)cc1, the Inhibition (Staphylococcus aureus) is reported as 13.68% and the Inhibition (Escherichia coli) is reported as -2.08%.
Molecule O=C(CSc1nnc2c(=O)n(-c3ccccc3)ccn12)Nc1ccc(Cl)cc1 has an Inhibition (Staphylococcus aureus) of 3.58% and an Inhibition (Escherichia coli) of -4.07%.
Work on CCCCOc1ccc(-c2cc3c4nnc(SCC(=O)Nc5ccc(CC)cc5)n4ccn3n2)cc1 yielded an Inhibition (Staphylococcus aureus) of -9.56% and an Inhibition (Escherichia coli) of -11.54%.
For COc1cccc(Oc2nccn3c(=O)n(CC(=O)Nc4cccc(Br)c4)nc23)c1, the Inhibition (Staphylococcus aureus) was 9.05% and the Inhibition (Escherichia coli) was -6.35%.
For Cc1ccc(NC(=O)CSc2nnc3c(=O)n(-c4ccc(C)c(C)c4)ccn23)c(Cl)c1, the Inhibition (Staphylococcus aureus) was 11.19% and the Inhibition (Escherichia coli) was -1.65%.
With COc1ccc(-c2cc3c4nn(CC(=O)Nc5c(C)cc(C)cc5C)c(=O)n4ccn3n2)cc1 the Inhibition (Staphylococcus aureus) was 9.75% and the Inhibition (Escherichia coli) was 4.81%.
CCc1ccc(N(Cc2ccccc2)S(=O)(=O)c2cccn3cnnc23)cc1 gave an Inhibition (Staphylococcus aureus) of 5.64% and an Inhibition (Escherichia coli) of -1.12%.
For COC(=O)c1ccc(NC(=O)CSc2nnc3c4cc(-c5ccc(OC)cc5)nn4ccn23)cc1, the Inhibition (Staphylococcus aureus) was 8.99% and the Inhibition (Escherichia coli) was 0.03%.
With CCc1ccccc1Sc1nccn2c(=O)n(CC(=O)Nc3cc(Cl)c(OC)cc3OC)nc12 the Inhibition (Staphylococcus aureus) was -16.84% and the Inhibition (Escherichia coli) was -7.56%.
Cc1nnc2c(S(=O)(=O)N(Cc3cc(F)cc(F)c3)c3cccc(F)c3)cccn12 gave an Inhibition (Staphylococcus aureus) of 8.19% and an Inhibition (Escherichia coli) of -6.31%.
For O=C(CSc1nnc2c(=O)n(-c3ccccc3)ccn12)Nc1ccc(F)cc1F, the Inhibition (Staphylococcus aureus) was -3.92% and the Inhibition (Escherichia coli) was -2.13%.
COc1cccc(CNC(=O)CSc2nnc3ccc(C(=O)Nc4cccc(F)c4)cn23)c1 gave an Inhibition (Staphylococcus aureus) of 9.49% and an Inhibition (Escherichia coli) of -5.27%.
Cc1ccc(Sc2nccn3c(=O)n(CC(=O)Nc4ccccc4Br)nc23)c(C)c1 gave an Inhibition (Staphylococcus aureus) of -0.81% and an Inhibition (Escherichia coli) of -13.84%.
Molecule CC(C)c1nnc2c(=O)n(CC(=O)Nc3ccccc3)c3ccccc3n12 has an Inhibition (Staphylococcus aureus) of 12.53% and an Inhibition (Escherichia coli) of 4.36%.
CCOC(=O)c1ccccc1NC(=O)Cn1nc2c(Oc3cccc(C)c3C)nccn2c1=O was tested, and the Inhibition (Staphylococcus aureus) was 5.11% and the Inhibition (Escherichia coli) was -6.35%.
